Experimental findings from PubChem BioAssay (EPA / NIEHS) are described below.

Assay [1] in a line: Tanguay_ZF_120hpf_MO24: Oregon State University Tanguay Lab 24 Hour Post-fertilization zebrafish Assay for Mortality (AID 2284389). In a few lines: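 Dechorionated wild-type zebrafish embryos, 1 per well, statically exposed from 6 hpf at 28C, 0.64% DMSO final. Mortality scored as binary present/absent at 24 hpf by brightfield microscopy, relative to DMSO.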
Assay [2] in a line: Tanguay_ZF_120hpf_DP24: Oregon State University Tanguay Lab 24 Hour Post-fertilization zebrafish Assay for Delayed Development (AID 2284390). In a few lines:
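Dechorionated 5D wild-type zebrafish embryos exposed statically from 6 hpf, one per well, 0.64% DMSO final, 28 C, sealed and dark. Developmental progression scored at 24 hpf by brightfield as binary present/absent; dead embryos excluded.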

Assay [3] in a line: Tanguay_ZF_120hpf_CRAN: Oregon State University Tanguay Lab 120 Hour Post-fertilization zebrafish Assay for Craniofacial Malformation (AID 2284397). In a few lines:
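Dechorionated Tropical 5D wild-type zebrafish embryos, one per well, were statically exposed from 6 to 120 hpf at 28C in 0.64% DMSO, with 5uM trimethyltin chloride as positive control. Craniofacial malformation was scored present/absent by brightfield microscopy, relative to DMSO.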

Assay [4] in a line: CCTE_Mundy_HCI_iCellGluta_NOG_NeuriteCount: CCTE's Neurite Outgrowth Assay in iCellGluta cells for Neurite Count, Mundy Lab (AID 2284342; active means hit-call score of the fitted dose curve at least 0.9, where 1 is the maximum;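 further: chemical exposure about 48 hours starting 2 hours after plating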).
The subject of assay [5] is SRY-box transcription factor 17 (SOX17) Protein Expression, Deisenroth Lab, SOX17 (gene 64321). Nature of the assay: CCTE_Deisenroth_DEVTOX-GLR_legacy_Sox17: (Legacy) CCTE's DevTox GLR-Endo Assay Evaluation of SRY-box transcription factor 17 (SOX17) Protein Expression, Deisenroth Lab (AID 2284341). To be noted: actives raise or lower the signal. In a few lines:
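RUES2-GLR human pluripotent cells differentiated toward endoderm for 48 h, dosed twice at 24 h intervals (1 nM–200 uM, 10 points). Imaging gives % SOX17+ cells (intensity >5x BMAD above pluripotent control median); bidirectional fit versus 0.2% DMSO.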

The subject of assay [6] is SRY-box transcription factor 2 (SOX2) Protein Expression, Deisenroth Lab, SOX2 (gene 6657). In words: CCTE_Deisenroth_DEVTOX-GLR_legacy_Sox2: (Legacy) CCTE's DevTox GLR-Endo Assay Evaluation of SRY-box transcription factor 2 (SOX2) Protein Expression, Deisenroth Lab (AID 2284346). In a few lines:
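RUES2-GLR human pluripotent cells seeded 24 h, then differentiated 48 h in defined media with two chemical doses 24 h apart (10-point, 1 nM–200 uM). Fixed, nuclear-stained, imaged; % Sox2+ cells (>5x BMAD over endoderm control median), DMSO-subtracted, fitted upward.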

For a further assay, the system named is SERPINA7 (gene 6906). In words: CCTE_GLTED_hTBG: CCTE's human Thyroxine-binding Globulin (TBG) Inhibition Assay, Great Lakes Toxicology and Ecology Division (GLTED) Lab (AID 2284343; active means hit-call score of the fitted dose curve at least 0.9, where 1 is the maximum;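 further: active chemicals lower fluorescence versus DMSO baseline by displacing probe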). In a few lines: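 Human TBG incubated 2 h with test chemical; displacement of ANSA probe read by fluorescence, 380 nm excitation/475 nm emission. Loss of signal relative to DMSO.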

A short description of assay [7]: CCTE_Deisenroth_H295R-HTRF_384WELL_ESTRADIOL: CCTE's H295R-HTRF Assay Evaluation of Estradiol Concentration, Deisenroth Lab (AID 2284361). To be noted: actives raise or lower the signal. In a few lines:
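H295R cells exposed 48 h to chemicals at 0.001 - 100 uM final (nine points, triplicate); estradiol in conditioned medium measured by HTRF immunoassay, fitted bidirectionally versus DMSO. Viability by CellTiter-Glo on same plates.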
A general note: TR-FRET usually uses a lanthanide donor and a delayed reading to cut background.

A short description of assay [8]: CCTE_Deisenroth_H295R-HTRF_384WELL_TESTOSTERONE: CCTE's H295R-HTRF Assay Evaluation of Testosterone Concentration, Deisenroth Lab (AID 2284373). To be noted: actives raise or lower the signal. As to the method:
CCTE_Deisenroth_H295R-HTRF_384WELL assay is a cell-based, multiplex-readout assay that uses H295R, a human adrenocortical carcinoma cell line, with measurements taken at 48 hours after chemical dosing in a 384-well microplateCCTE_Deisenroth_H295R-HTRF_384WELL_TESTOSTERONE is one of 3 assay components calculated in the CCTE_Deisenroth_H295R-HTRF_384WELL assay (2 hormones and 1 viability components). It is designed to make measurements of hormone induction, a form of inducible reporter, as detected with Homogenous Time Resolved Fluorescence immunoassay technology.This assay endpoint, CCTE_Deisenroth_H295R-HTRF_384WELL_TESTOSTERONE, was analyzed with bidirectional fitting relative to DMSO as the negative control and baseline of activity. Using a type of inducible reporter, gain or loss-of-signal activity using Homogenous Time Resolved Fluorescence technology was used to understand synthesis of testosterone in the H295R cell line at 48hr of chemical exposure. […]
Standard operating procedures for the cell culture medium, maintenance, expansion, and cryopreservation of the NCI-H295R adrenocortical carcinoma adherent cell line were adopted directly from guideline specifications7,13. […] Fluorescent endpoint measurements are conducted with a microplate reader equipped with an HTRF-compatible filter set (ex: 320 (10) […]; em: 620 (10) and 665 (10) nM). […]

Assay [9] in a line: CCTE_Deisenroth_H295R-HTRF_384WELL_CTOX: Cytotoxicity Assessment in CCTE's H295R-HTRF Assay, Deisenroth Lab (AID 2284380; active means hit-call score of the fitted dose curve at least 0.9, where 1 is the maximum). In a few lines:
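H295R adrenocortical carcinoma cells plated 24 h, then exposed 48 h to nine-point series 0.001–100 uM final, triplicate, n=5. ATP measured by CellTiter-Glo 2.0 luminescence on same plates after medium collection; loss versus DMSO.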

Values joined by “and” are separate entries in the source; they are usually repeats but may differ in a detail not shown here. Equal values may be shown once. Inconclusive results are not listed. Active and inactive are the calls of the source. How the source made its calls, unless noted: active means hit-call score of the fitted dose curve at least 0.9, where 1 is the maximum; inactive means score below 0.9.

With `OCCC(F)(F)C(F)(F)C(F)(F)C(F)(F)F`, the result in [1], in assay [2] and in assay [3] was inactive.
As to `FC(F)(F)C(F)(F)C(F)(F)C(F)(F)C(F)(F)C(F)(F)I`, the call in [4], in [1], in assay [2] and in [3] was inactive.
With `Nc1ccn([C@@H]2O[C@H](CO)[C@@H](O)[C@@H]2O)c(=O)n1`, the AC50 in assay [5] was 0.554 µM (active); in assay [4], 959 nM (active) and 1.04 µM (active); in assay [6] it was 0.937 µM (active).
As to `FC(F)=C(F)C(F)(F)C(F)(F)C(F)(F)C(F)(F)C(F)(F)C(F)(F)F`, the result in assay [4], in [1], in assay [2] and in assay [3] was inactive.
For the molecule `O=S(=O)(O)CCC(F)(F)C(F)(F)C(F)(F)C(F)(F)C(F)(F)C(F)(F)F`, the molecule was classed as inactive in [1], in [2] and in [3].
With `FC(F)(F)COC(OCC(F)(F)F)OCC(F)(F)F`, the call in assay [1], in assay [2] and in assay [3] was inactive.
Take `c1ccc2cc3ccccc3cc2c1`: the result in [4] was inactive.
On to `O=C(NO)C1(NS(=O)(=O)c2ccc(Oc3ccc(F)cc3)cc2)CCOCC1`, for which the result with SERPINA7 (gene 6906) was inactive.
As to `O=C(Cl)C(F)(F)C(F)(F)C(F)(F)C(=O)Cl`, the outcome in [4], in assay [2] and in assay [3] was inactive. In addition, the AC50 in assay [1] is 57.3 µM (active).
Consider `CCN(CC)C(=S)SSC(=S)N(CC)CC`, for which the AC50 in the assay on SERPINA7 (gene 6906) was 11.7 µM (active).
Turning to `Cn1cc[nH]c1=S`, in [4], the molecule was called inactive.
Turning to `CCc1ccc(O)c(C(C)(C)C)c1`, the AC50 in the assay with SERPINA7 (gene 6906) is 35.3 µM (active).
On to `NC(=O)N1c2ccccc2C=Cc2ccccc21`, for which the AC50 was 100 µM (active) in [5] and 30.5 µM (active) in the assay on SERPINA7 (gene 6906). Besides, the result in assay [6] was inactive.
With `CCCC(CCC)C(=O)O`, the molecule was called inactive in assay [5] and in assay [6].
`C[C@]12C=CC(=O)C=C1CC[C@H]1[C@@H]3C[C@@H](O)[C@](O)(C(=O)CO)[C@@]3(C)C[C@H](O)[C@@]12F`: the AC50 in assay [4] was 23.7 µM (active).
As for `CCCCCCCCCCCCCCCCOS(=O)(=O)O`, in the assay on SERPINA7 (gene 6906), the AC50 is 2.91 µM (active).
Take `NNC(=O)c1ccncc1`: the outcome in assay [5] and in assay [6] was inactive.
For `CC(C)C(=O)Nc1ccc([N+](=O)[O-])c(C(F)(F)F)c1`, the result (in the assay with SERPINA7 (gene 6906); in assay [7]; in assay [8]) was inactive. For the same molecule, the AC50 in assay [9] was 66.7 µM (active).
As for `C=CCc1cc(S(=O)(=O)c2ccc(O)c(CC=C)c2)ccc1O`, the half-maximal activity concentration (AC50) in the assay on SERPINA7 (gene 6906) was 1.47 µM (active).
As for `FC(F)C(F)(F)COCC1CO1` (stereo unspecified), the molecule was classed as inactive in assay [1], in assay [2] and in assay [3].
With `C[Si](C)(C)C(F)(F)C(F)(F)C(F)(F)F`, the molecule was classed as inactive in [1], in assay [2] and in assay [3].
With `OC(O)(C(F)C(O)(O)C(F)(F)F)C(F)(F)F`, the molecule was classed as inactive in [4], in assay [1] and in assay [2]. In addition, the AC50 in [3] is 42.2 µM (active).
Turning to `NCC(F)(F)C(F)(F)C(F)(F)C(F)(F)F`, the molecule was called inactive in [1], in [2] and in assay [3].

By AC50 is commonly meant the concentration at which the activity in the assay is half-maximal.
